In PubChem BioAssay AID1159580 (chemical genetic matrix, 2015):
About 2,000 (36%) of roughly 5,500 compounds were called active. Inconclusive results (about 18%) are left out. No stated cut-off is given here; in the data, active means normalized growth mostly below about 0.91 (no sharp cut-off); inconclusive means no clear call, values can overlap the other calls; inactive means mostly above about 0.92. Some of the results follow.

Assay: chemical genetic growth profiling, strain panel (AID 1159580);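 further: tested at 20 µM; growth read once vehicle control cultures reached saturation at 30 °C; 1 = growth at the plate median or of vehicle wells; lower values mean less growth of the strain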
Conditions: S. cerevisiae deletion strains, growth OD

Measured: normalized growth

C=C1C2CC[C@@]3(C)[C@H](c4ccoc4)OC(=O)C[C@]13O[C@H]1CC(=O)C(C)(C)[C@H](C(OC(C)=O)C(=O)OC)[C@@]21C (stereo not given in full)
inactive: locus YAL021C, strain ccr4, hits give low values 1 | locus YAL026C, strain drs2, hits give low values 1.03 | locus YAL030W, strain snc1, hits give low values 1 | locus YBL061C, strain skt5, hits give low values 1.02 | locus YBR009C, strain hhf1, hits give low values 1.02 | locus YBR021W, strain FUR4, hits give low values 0.999 | locus YBR023C, strain chs3, hits give low values 0.998 | locus YBR171W, strain sec66, hits give low values 1.02 | locus YBR229C, strain ROT2, hits give low values 0.994 | locus YBR231C, strain swc5, hits give low values 1.04 | locus YBR279W, strain paf1, hits give low values 1.01 | locus YCL011C, strain gbp2, hits give low values 0.993 | locus YCL016C, strain dcc1, hits give low values 0.983 | locus YCL029C, strain bik1, hits give low values 1 | locus YCL069W, strain vba3, hits give low values 1 | locus YCR088W, strain abp1, hits give low values 1.01 | locus YDL005C, strain med2, hits give low values 1.01 | locus YDL035C, strain GPR1, hits give low values 0.978 | locus YDL040C, strain nat1, hits give low values 1 | locus YDL074C, strain BRE1, hits give low values 1.01 | locus YDL101C, strain DUN1, hits give low values 1.01 | locus YDL185W, strain tfp1, hits give low values 1.01 | locus YDL192W, strain arf1, hits give low values 0.998 | locus YDR001C, strain nth1, hits give low values 1.02 | locus YDR069C, strain doa4, hits give low values 1.03 | locus YDR101C, strain arx1, hits give low values 0.978 | locus YDR137W, strain rgp1, hits give low values 0.872 | locus YDR150W, strain NUM1, hits give low values 0.985 | locus YDR159W, strain sac3, hits give low values 1.05 | locus YDR162C, strain NBP2, hits give low values 0.985 | locus YDR195W, strain ref2 1.02 | locus YDR297W, strain sur2, hits give low values 1.02 | locus YDR318W, strain mcm21, hits give low values 1.01 | locus YDR334W, strain swr1, hits give low values 1.01 | locus YDR335W, strain msn5, hits give low values 1.01 | locus YDR388W, hits give low values 1.01 | locus YDR392W, strain spt3, hits give low values 0.922 | locus YDR502C, strain sam2, hits give low values 1.02 | locus YEL003W, strain gim4, hits give low values 1.03 | locus YEL037C, strain rad23, hits give low values 1.01 | locus YEL061C, strain CIN8 (second series), hits give low values 1.01 | locus YEL061C, strain CIN8, hits give low values 0.99 | locus YER015W, strain faa2, hits give low values 1 | locus YER016W, strain bim1, hits give low values 1.01 | locus YER110C, hits give low values 1.01 | locus YER111C, strain swi4, hits give low values 1.02 | locus YER155C, strain BEM2 (second series), hits give low values 1.06 | locus YER155C, strain BEM2, hits give low values 1.02 | locus YER167W, strain BCK2, hits give low values 1 | locus YFR010W, strain ubp6, hits give low values 1.04 | locus YGL078C, strain dbp3, hits give low values 1.01 | locus YGL086W, strain mad1, hits give low values 0.987 | locus YGL167C, strain pmr1, hits give low values 1.01 | locus YGL173C, strain kem1, hits give low values 1.03 | locus YGL227W, strain vid30, hits give low values 1.01 | locus YGL240W, strain doc1, hits give low values 1.03 | locus YGL248W, strain PDE1, hits give low values 1.01 | locus YGL253W, strain hxk2, hits give low values 0.99 | locus YGR135W, strain pre9, hits give low values 1.05 | locus YGR252W, strain gcn5, hits give low values 1.02 | locus YHR013C, strain ard1, hits give low values 0.983 | locus YHR027C, strain rpn1, hits give low values 1.02 | locus YHR079C, strain IRE1 (second series), hits give low values 0.997 | locus YHR094C, strain hxt1, hits give low values 1.01 | locus YHR129C, strain ARP1, hits give low values 1.01 | locus YHR142W, strain chs7, hits give low values 0.977 | locus YHR200W, strain rpn10, hits give low values 1.01 | locus YIL066C, strain RNR3, hits give low values 0.976 | locus YIL073C, strain SPO22, hits give low values 1.01 | locus YIL125W, strain kgd1, hits give low values 0.994 | locus YIR030C, strain dcg1, hits give low values 0.997 | locus YJL092W, strain hpr5, hits give low values 1.02 | locus YJL095W, strain BCK1 (second series), hits give low values 1.02 | locus YJL095W, strain BCK1, hits give low values 1.04 | locus YJL115W, strain asf1, hits give low values 1.01 | locus YJL129C, strain trk1, hits give low values 1 | locus YJL134W, strain LCB3, hits give low values 0.998 | locus YJL154C, strain vps35, hits give low values 1.01 | locus YJL164C, strain tpk1, hits give low values 0.995 | locus YJL166W, strain qcr8, hits give low values 1.03 | locus YJL168C, strain set2, hits give low values 1 | locus YJL187C, strain SWE1 (second series), hits give low values 1.03 | locus YJL187C, strain SWE1, hits give low values 1 | locus YKL009W, strain mrt4, hits give low values 0.983 | locus YKL068W, hits give low values 1 | locus YKL085W, strain MDH1 (second series), hits give low values 0.981 | locus YKL085W, strain MDH1, hits give low values 0.981 | locus YKL160W, strain elf1, hits give low values 0.976 | locus YKR001C, strain vps1, hits give low values 0.995 | locus YKR026C, strain gcn3, hits give low values 1.01 | locus YKR091W, strain srl3, hits give low values 1 | locus YLL001W, strain dnm1, hits give low values 0.992 | locus YLL026W, hits give low values 1 | locus YLL041C, strain sdh2, hits give low values 1.01 | locus YLR027C, strain aat2, hits give low values 1.02 | locus YLR039C, strain RIC1, hits give low values 0.917 | locus YLR058C, strain SHM2, hits give low values 1.01 | locus YLR102C, strain apc9, hits give low values 1 | locus YLR221C, strain rsa3, hits give low values 1.04 | locus YLR258W, strain gsy2, hits give low values 1.02 | locus YLR262C, strain YPT6 (second series), hits give low values 0.892 | locus YLR268W, strain sec22, hits give low values 0.987 | locus YLR320W, strain mms22, hits give low values 1.03 | locus YLR342W, strain FKS1 (second series), hits give low values 0.978 | locus YLR342W, strain FKS1, hits give low values 1 | locus YLR357W, strain rsc2, hits give low values 1.02 | locus YLR370C, strain arc18, hits give low values 0.998 | locus YLR371W, strain rom2, hits give low values 1 | locus YLR384C, strain iki3, hits give low values 1.03 | locus YLR418C, strain cdc73, hits give low values 1.01 | locus YML016C, strain PPZ1, hits give low values 1 | locus YML032C, strain rad52, hits give low values 1.01 | locus YML120C, strain ndi1, hits give low values 1.01 | locus YML124C, strain tub3, hits give low values 1 | locus YMR058W, strain fet3, hits give low values 1.03 | locus YMR078C, strain ctf18, hits give low values 1.01 | locus YMR125W, strain sto1, hits give low values 0.996 | locus YMR129W, hits give low values 1.01 | locus YMR205C, strain PFK2, hits give low values 0.992 | locus YMR223W, strain ubp8, hits give low values 1.01 | locus YMR231W, strain pep5, hits give low values 1.01 | locus YMR307W, strain GAS1, hits give low values 0.996 | locus YNL067W, strain RPL9B, hits give low values 1.03 | locus YNL071W, strain lat1, hits give low values 0.993 | locus YNL209W, strain ssb2, hits give low values 0.993 | locus YNL233W, strain BNI4, hits give low values 1.01 | locus YNL248C, strain rpa49, hits give low values 1.04 | locus YNL250W, strain rad50, hits give low values 1.03 | locus YNL271C, strain bni1, hits give low values 1 | locus YNL298W, strain CLA4, hits give low values 1.01 | locus YNL307C, strain MCK1, hits give low values 1.01 | locus YNL322C, strain KRE1 (second series), hits give low values 1.02 | locus YNR049C, strain mso1, hits give low values 1.01 | locus YNR052C, strain pop2, hits give low values 1.02 | locus YOL006C, strain TOP1, hits give low values 0.972 | locus YOL012C, strain htz1 0.586 | locus YOL147C, strain pex11, hits give low values 1 | locus YOR001W, strain rrp6, hits give low values 1.04 | locus YOR061W, strain CKA2, hits give low values 0.997 | locus YOR069W, strain VPS5, hits give low values 1 | locus YOR070C, strain gyp1, hits give low values 1.03 | locus YOR080W, strain dia2, hits give low values 1.01 | locus YOR083W, strain WHI5, hits give low values 0.978 | locus YOR106W, strain vam3, hits give low values 0.958 | locus YOR136W, strain idh2, hits give low values 0.997 | locus YOR144C, strain elg1, hits give low values 1 | locus YOR184W, strain ser1, hits give low values 0.972 | locus YOR265W, strain rbl2, hits give low values 0.996 | locus YOR270C, strain vph1, hits give low values 0.904 | locus YOR290C, strain snf2, hits give low values 0.95 | locus YOR316C, strain cot1, hits give low values 1 | locus YPL051W, strain arl3, hits give low values 1.01 | locus YPL078C, strain atp4, hits give low values 0.958 | locus YPL106C, strain sse1, hits give low values 1.04 | locus YPL240C, strain hsp82, hits give low values 1.01 | locus YPR119W, strain clb2, hits give low values 1.01 | locus YPR141C, strain kar3, hits give low values 1 | locus YPR163C, strain tif3, hits give low values 1.01 | locus YPR167C, strain met16, hits give low values 0.999 | strain wtn01, hits give low values 0.993
